Values without a mark were called inactive. How the calls were made is not given here.

Sequence of Pantothenate synthetase (Mycobacterium tuberculosis (strain ATCC 25618 / H37Rv)) (P9WIL5 whole entry, looked up): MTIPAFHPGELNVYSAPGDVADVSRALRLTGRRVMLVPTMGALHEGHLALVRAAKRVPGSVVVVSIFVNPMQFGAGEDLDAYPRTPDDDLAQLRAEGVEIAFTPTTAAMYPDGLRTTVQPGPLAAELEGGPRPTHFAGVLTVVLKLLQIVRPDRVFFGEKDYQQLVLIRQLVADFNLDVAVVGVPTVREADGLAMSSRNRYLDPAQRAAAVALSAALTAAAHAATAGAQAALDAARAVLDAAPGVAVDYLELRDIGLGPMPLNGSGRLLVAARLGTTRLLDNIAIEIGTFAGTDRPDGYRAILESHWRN

The experiment concerns the target Pantothenate synthetase (Mycobacterium tuberculosis (strain ATCC 25618 / H37Rv)) (UniProt P9WIL5). The experiment can be described thus: Recombinant Mtb pantothenate synthetase (PanC) inhibitors, coupled enzyme, confirmatory (AID 375).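 Further: 0% = full reaction with vehicle and 100% = no enzyme background.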 Particulars: coupled enzyme assay; at 10 µM, stronger effect = higher value.
In general, inhibition refers to the percentage by which the read-out fell short of the control. Take `Cc1ccc2oc(-c3ccccc3C(=O)O)cc(=O)c2c1`: the inhibition is 13%.
With `COCc1nnc(NC(=O)CCCOc2ccccc2)s1` the figure was 0%; with `CC1(C)OC(=O)C(=CNc2ccccc2)C(=O)O1`, 4%.
In the case of `CCCCOc1ccc(C(=O)Nc2ccc(N3CCN(C(=O)C(C)C)CC3)cc2)cc1`, the inhibition was 6%.
With `Cc1ccc(NC(=O)CC2C(=O)NC3CCCCC3N2C(=O)c2ccc(F)cc2)cc1C` (stereo unspecified) the figure was 4%; with `CN(C)S(=O)(=O)c1ccc2c(c1)c(=O)c(C(=O)NCCCN1CCCCCC1)cn2C`, 0%.

(Values after PubChem BioAssay.)
